Measured values published in paper PMC7862700, “An all-to-all approach to the identification of sequence-specific readers for epigenetic DNA modifications on cytosine”.

Legend:
Assay in all cases: DAPPL (digital affinity profiling via proximity ligation, sequencing); 10 mM Tris-HCl pH 7.5, 50 mM NaCl, 1 mM DTT, 4% glycerol, room temperature, 30 min; GST-TFs on glutathione beads, 16-mer random dsDNA library, 0.1% formaldehyde crosslink after washing; high values mean tight binding
Conditions in all cases: protein: recombinant; tags: N-terminal GST; dsDNA, one strand shown
SPIC = target: T1, SPIC (Homo sapiens, UniProt Q8N5J4 1-248)
T1 sequence: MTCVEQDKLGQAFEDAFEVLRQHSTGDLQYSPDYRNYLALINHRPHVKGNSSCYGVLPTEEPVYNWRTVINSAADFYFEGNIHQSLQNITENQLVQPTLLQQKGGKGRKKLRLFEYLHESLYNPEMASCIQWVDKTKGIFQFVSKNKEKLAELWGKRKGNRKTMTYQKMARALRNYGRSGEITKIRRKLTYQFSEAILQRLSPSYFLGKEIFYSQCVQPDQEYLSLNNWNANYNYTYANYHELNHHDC
How it was run: (§1)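 Beads coated with glutathione captured GST-fused human transcription factors that had been expressed in yeast, and the factors were then given DNA barcodes and pooled with a tag-only sample. The pools were incubated with 200 nmole of a random double-stranded 16-mer DNA library in Tris/NaCl/DTT/glycerol buffer for 30 min at room temperature, washed, crosslinked with 0.1% formaldehyde and proximity-ligated with BsaI/T4 ligase at 37 °C for 1 h. PCR amplification and Illumina NextSeq500 sequencing came last. Binding signal is each hexamer's read frequency for a factor divided by its frequency for the tag-only sample.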

ETV3 = target: T2, ETV3 (Homo sapiens, UniProt P41162-2 1-143)
T2 sequence: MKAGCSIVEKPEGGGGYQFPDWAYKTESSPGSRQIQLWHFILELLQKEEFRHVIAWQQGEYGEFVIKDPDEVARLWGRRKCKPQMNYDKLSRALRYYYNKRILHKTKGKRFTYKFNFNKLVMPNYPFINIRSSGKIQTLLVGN
How it was run: as §1

ELK1 = target: T3, ELK1 (Homo sapiens, UniProt P19419 1-428)
T3 sequence: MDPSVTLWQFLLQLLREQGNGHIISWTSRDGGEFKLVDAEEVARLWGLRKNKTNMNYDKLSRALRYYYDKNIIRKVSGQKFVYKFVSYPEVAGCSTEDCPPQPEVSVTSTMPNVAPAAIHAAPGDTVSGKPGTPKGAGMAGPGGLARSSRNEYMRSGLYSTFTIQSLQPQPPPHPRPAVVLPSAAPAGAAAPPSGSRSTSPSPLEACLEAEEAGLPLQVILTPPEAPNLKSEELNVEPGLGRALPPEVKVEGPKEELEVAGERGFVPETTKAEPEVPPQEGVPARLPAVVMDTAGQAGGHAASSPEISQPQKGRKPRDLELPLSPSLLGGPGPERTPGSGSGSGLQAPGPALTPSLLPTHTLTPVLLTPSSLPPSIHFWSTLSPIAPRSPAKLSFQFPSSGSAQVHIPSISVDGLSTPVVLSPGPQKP
How it was run: as §1

GABPA = target: T4, GABPA (Homo sapiens, UniProt Q06546 1-454)
T4 sequence: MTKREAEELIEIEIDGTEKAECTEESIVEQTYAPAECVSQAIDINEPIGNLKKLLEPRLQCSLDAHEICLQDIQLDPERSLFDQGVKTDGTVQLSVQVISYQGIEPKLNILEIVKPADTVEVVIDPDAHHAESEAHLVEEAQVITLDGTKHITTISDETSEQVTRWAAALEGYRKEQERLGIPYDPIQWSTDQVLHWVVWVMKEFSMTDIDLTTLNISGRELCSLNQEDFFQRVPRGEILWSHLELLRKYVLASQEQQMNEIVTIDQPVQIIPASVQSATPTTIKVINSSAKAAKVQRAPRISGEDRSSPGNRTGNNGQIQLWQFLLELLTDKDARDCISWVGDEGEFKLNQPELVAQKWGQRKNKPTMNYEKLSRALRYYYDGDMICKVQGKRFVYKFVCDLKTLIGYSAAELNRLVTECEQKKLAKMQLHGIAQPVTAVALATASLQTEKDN
How it was run: as §1

ELF1 = ELF1 (Homo sapiens, UniProt P32519 1-619)
ELF1, sequence (P32519 whole entry): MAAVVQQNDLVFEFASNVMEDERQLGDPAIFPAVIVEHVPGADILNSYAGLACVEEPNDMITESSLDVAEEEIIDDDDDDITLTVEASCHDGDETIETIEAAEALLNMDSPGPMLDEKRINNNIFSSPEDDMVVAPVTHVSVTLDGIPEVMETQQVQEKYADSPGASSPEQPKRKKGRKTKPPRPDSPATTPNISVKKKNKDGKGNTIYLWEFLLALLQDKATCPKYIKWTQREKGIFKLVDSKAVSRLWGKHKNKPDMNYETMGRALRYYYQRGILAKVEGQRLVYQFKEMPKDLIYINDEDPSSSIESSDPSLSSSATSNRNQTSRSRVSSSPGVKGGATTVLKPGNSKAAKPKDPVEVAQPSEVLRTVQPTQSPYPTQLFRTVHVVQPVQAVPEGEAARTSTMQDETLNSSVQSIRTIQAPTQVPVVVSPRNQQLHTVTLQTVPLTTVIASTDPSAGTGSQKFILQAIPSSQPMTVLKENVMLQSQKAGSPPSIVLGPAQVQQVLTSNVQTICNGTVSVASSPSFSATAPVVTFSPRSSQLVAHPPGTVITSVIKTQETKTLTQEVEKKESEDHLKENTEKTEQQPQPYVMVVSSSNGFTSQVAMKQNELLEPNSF
How it was run: as §1

EHF = target: T5, EHF (Homo sapiens, UniProt Q9NZC4 1-300)
T5 sequence: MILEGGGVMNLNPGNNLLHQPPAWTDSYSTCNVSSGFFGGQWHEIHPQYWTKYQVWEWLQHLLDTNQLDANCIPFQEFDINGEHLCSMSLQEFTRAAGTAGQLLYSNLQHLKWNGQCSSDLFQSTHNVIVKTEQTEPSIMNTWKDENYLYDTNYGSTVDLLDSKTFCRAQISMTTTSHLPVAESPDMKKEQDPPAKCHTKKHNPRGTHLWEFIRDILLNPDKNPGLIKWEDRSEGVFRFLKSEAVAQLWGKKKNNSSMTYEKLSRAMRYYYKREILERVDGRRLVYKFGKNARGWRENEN
How it was run: as §1

SPIB = SPIB (Homo sapiens, UniProt Q01892 1-262)
SPIB, sequence (Q01892 whole entry): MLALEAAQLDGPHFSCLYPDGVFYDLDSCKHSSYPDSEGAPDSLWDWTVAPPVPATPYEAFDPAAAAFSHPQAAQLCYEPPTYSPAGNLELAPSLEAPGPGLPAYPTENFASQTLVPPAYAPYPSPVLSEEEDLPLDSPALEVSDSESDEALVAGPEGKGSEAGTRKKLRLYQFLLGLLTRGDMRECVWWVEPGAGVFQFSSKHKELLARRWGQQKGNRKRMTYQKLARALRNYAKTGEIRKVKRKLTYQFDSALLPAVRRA
How it was run: as §1

ELF4 = ELF4 (Homo sapiens, UniProt Q99607 1-663)
ELF4, sequence (Q99607 whole entry): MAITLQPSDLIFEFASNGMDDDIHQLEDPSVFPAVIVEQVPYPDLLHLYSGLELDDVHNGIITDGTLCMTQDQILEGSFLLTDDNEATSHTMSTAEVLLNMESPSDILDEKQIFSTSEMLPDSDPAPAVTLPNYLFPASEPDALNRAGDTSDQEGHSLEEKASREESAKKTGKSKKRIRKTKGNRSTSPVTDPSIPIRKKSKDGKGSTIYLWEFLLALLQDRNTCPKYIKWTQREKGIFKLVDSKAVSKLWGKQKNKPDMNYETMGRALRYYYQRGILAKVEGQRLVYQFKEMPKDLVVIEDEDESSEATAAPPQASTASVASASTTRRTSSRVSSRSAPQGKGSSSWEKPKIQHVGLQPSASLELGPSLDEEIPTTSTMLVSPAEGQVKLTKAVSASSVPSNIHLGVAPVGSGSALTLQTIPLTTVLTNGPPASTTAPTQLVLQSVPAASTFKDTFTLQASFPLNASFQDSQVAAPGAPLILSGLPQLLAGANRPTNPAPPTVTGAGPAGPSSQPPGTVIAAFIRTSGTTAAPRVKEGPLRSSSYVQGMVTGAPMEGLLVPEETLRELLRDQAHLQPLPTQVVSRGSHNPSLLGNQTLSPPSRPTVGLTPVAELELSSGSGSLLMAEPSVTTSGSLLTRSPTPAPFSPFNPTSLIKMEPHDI
How it was run: as §1

ELK4 = target: T6, ELK4 (Homo sapiens, UniProt P28324-2 1-405)
T6 sequence: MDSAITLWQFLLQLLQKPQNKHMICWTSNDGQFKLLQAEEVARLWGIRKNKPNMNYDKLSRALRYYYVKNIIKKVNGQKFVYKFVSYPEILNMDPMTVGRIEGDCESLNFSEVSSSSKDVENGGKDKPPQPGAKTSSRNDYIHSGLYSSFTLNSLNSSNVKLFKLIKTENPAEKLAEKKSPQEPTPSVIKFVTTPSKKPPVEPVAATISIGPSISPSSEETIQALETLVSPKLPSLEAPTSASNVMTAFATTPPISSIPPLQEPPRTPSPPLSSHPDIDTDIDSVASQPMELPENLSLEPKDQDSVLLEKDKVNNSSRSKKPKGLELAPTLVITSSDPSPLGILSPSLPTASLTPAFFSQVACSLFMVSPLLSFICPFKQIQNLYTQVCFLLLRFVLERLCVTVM
How it was run: as §1

ERF = target: T7, ERF (Homo sapiens, UniProt P50548 1-548)
T7 sequence: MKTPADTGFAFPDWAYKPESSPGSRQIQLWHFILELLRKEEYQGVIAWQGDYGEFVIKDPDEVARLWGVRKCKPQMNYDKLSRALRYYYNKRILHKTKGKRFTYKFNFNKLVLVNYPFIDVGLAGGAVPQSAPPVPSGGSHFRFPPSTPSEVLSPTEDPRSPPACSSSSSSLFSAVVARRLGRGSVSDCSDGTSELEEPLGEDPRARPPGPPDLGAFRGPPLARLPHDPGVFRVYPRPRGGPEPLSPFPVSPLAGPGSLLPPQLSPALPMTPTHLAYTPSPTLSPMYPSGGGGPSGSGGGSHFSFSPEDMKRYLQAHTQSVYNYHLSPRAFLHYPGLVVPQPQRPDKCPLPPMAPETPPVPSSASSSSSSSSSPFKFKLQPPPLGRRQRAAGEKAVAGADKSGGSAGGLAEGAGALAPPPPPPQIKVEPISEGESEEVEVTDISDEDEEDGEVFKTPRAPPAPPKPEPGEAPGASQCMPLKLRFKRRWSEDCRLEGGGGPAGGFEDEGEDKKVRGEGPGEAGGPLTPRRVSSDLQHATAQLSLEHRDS
How it was run: as §1

ETV3L = target: T8, ETV3L (Homo sapiens, UniProt Q6ZN32 1-361)
T8 sequence: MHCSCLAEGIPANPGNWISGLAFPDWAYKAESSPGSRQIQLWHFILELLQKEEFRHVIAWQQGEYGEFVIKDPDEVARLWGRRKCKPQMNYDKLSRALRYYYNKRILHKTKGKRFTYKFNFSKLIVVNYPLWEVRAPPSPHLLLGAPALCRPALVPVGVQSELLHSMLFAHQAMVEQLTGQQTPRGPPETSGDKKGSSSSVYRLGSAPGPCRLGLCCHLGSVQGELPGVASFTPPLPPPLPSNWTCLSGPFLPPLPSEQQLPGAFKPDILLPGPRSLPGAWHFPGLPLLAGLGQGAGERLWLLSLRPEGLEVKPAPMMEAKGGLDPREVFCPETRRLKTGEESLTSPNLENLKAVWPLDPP
How it was run: as §1

ETS2 = target: T9, ETS2 (Homo sapiens, UniProt P15036 1-469)
T9 sequence: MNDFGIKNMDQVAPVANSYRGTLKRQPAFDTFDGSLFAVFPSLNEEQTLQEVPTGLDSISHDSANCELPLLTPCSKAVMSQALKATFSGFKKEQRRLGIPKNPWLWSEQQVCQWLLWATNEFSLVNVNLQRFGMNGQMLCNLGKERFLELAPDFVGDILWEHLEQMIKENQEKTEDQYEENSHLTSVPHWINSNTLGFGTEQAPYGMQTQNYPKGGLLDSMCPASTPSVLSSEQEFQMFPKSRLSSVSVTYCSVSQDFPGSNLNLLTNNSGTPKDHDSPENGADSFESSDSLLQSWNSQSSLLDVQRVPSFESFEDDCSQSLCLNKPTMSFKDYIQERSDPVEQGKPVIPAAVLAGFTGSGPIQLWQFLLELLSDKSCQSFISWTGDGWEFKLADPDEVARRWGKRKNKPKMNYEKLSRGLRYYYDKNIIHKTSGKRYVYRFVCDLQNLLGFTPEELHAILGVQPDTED
How it was run: as §1

ETV6 = ETV6 (Homo sapiens, UniProt P41212 1-452)
ETV6, sequence (P41212 whole entry): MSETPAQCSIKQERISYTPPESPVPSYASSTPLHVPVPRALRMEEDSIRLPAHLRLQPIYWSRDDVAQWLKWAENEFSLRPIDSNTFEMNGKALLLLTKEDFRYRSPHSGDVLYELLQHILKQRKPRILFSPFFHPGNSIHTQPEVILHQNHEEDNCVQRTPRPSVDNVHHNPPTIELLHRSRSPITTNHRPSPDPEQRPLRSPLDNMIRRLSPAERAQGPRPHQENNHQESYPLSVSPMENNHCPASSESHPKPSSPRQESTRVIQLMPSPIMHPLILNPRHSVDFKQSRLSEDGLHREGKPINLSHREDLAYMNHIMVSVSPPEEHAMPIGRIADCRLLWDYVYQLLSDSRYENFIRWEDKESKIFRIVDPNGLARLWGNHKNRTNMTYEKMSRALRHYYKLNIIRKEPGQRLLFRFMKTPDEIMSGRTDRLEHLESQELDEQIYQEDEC
How it was run: as §1

Sequence: ATTCGG
- binding signal (SPIC): 1.04 fold enrichment (6-mer frequency, TF over GST control)
- binding signal (ETV3): 1.02 fold enrichment (6-mer frequency, TF over GST control)

Sequence: GCTGCA
- binding signal (ELK1): 1.07 fold enrichment (6-mer frequency, TF over GST control)
- binding signal (GABPA): 1.05 fold enrichment (6-mer frequency, TF over GST control)
- binding signal (ELF1): 1.05 fold enrichment (6-mer frequency, TF over GST control)
- binding signal (EHF): 1.08 fold enrichment (6-mer frequency, TF over GST control)
- binding signal (SPIB): 1.07 fold enrichment (6-mer frequency, TF over GST control)
- binding signal (SPIC): 1.09 fold enrichment (6-mer frequency, TF over GST control)
- binding signal (ELF4): 1.05 fold enrichment (6-mer frequency, TF over GST control)
- binding signal (ELK4): 1.08 fold enrichment (6-mer frequency, TF over GST control)
- binding signal (ERF): 1.2 fold enrichment (6-mer frequency, TF over GST control)
- binding signal (ETV3L): 1.11 fold enrichment (6-mer frequency, TF over GST control)
- binding signal (ETS2): 1.07 fold enrichment (6-mer frequency, TF over GST control)
- binding signal (ETV6): 1 fold enrichment (6-mer frequency, TF over GST control)
